Source: PubChem
Six1-Eya2 inh – Six1/Eya2 interaction inhibition; Q15475+O00167; AlphaScreen GST-Six1/His-Eya2 binding, biochemical; hits give low values; activity change, % (concentration not given with the values); 360,000 compounds, 0.56% hits
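Homogeneous AlphaScreen proximity assay pairing GST-Six1 with His-tagged Eya2 (added as 5X mix: 250 nM and 500 nM) in 50 mM Tris pH 8.0, 300 mM NaCl, 1 mM TCEP. Glutathione donor and nickel acceptor beads; 1 h, 37 °C, dark.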
CtBP-E1A inh – blocks the CtBP interaction with E1A; AlphaScreen GST-E1A/His-CtBP binding, 1536-well; hits give low values; activity change, % (no concentration beside the values); 340,000 compounds, 0.49% hits; AID 651724
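Homogeneous bead-based format: GST-tagged E1A captured on glutathione donor beads, His-tagged CtBP on nickel acceptor beads; compounds precede bead addition by 2 h at 37 °C.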
KCNH2 WT inh – KCNH2 (human, wildtype) channel inhibition | AID 720551 | 340,000 compounds, 0.37% hits | Q12809 | activity change, % at 1.84 µM | U2OS, BacMam KCNH2, thallium flux FluxOr; hits give low values;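 active = maximum activity change below -70%; inconclusive = maximum activity change between -70% and -50%; inactive = maximum activity change above -50%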
Target sequence (Q12809 whole entry, looked up): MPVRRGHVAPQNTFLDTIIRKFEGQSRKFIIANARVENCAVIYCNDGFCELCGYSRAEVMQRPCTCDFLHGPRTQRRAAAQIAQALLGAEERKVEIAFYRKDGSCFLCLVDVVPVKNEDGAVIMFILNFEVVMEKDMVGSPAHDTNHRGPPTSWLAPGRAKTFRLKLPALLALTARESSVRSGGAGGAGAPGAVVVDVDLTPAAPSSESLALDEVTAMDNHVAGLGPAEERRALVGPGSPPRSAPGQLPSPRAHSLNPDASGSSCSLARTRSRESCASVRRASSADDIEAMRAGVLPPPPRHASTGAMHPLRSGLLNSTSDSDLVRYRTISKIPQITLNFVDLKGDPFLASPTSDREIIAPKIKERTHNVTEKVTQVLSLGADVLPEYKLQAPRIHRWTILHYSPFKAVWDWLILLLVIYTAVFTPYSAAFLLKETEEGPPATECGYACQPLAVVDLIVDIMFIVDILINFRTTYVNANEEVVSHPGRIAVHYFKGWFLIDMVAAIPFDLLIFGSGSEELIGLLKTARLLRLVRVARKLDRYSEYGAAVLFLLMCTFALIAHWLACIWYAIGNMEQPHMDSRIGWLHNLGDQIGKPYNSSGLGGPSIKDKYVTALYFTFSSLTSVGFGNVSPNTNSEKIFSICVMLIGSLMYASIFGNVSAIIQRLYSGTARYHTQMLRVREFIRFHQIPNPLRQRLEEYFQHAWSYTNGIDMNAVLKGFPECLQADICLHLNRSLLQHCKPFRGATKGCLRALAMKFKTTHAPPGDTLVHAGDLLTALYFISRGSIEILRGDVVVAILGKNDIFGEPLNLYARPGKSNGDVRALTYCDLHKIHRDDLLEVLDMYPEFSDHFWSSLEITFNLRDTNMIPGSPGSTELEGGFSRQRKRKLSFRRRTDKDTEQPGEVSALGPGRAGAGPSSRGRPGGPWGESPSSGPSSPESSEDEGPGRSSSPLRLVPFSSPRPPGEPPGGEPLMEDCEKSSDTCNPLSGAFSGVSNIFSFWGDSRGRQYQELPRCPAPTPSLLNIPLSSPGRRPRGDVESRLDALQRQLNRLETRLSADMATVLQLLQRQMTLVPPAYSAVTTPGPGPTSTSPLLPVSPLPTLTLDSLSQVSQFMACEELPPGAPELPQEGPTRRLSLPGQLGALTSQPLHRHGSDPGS
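U2OS cells were transduced with wild-type KCNH2 virus (2.03 x 10^8 / mL) for 4 h at room temperature, then cultured overnight at 37 C. Thallium flux was read with FluxOr dye. Rate constants were normalized to DMSO controls.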
KDM4E inh – JMJD2E (human) inhibition; B2RXH2; Potency, µM (series often up to 57.1 µM), for inactives: at the top dose activity change, negative = inhibition, most hits filed as inhibitors; AID 2147; JMJD2E catalytic domain, FDH-coupled NADH fluorescence (FDH is formaldehyde dehydrogenase); 230,000 compounds, 1.6% hits; active = well fitted inhibition curve with a large enough effect, not every such curve was filed as active; inconclusive = small, poorly fitted or top-dose-only effect, or another doubt; inactive = no such curve, though single readings can be large or run the other way;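 note: potency is the fitted concentration of half-maximal effect; 0% = wells with enzyme and -100% = buffer wells without enzyme; nearly all actives have a fitted effect of over 50% in size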
KCNH2 3.1 inh – blocks the human KCNH2 3.1 channel isoform; U2OS KCNH2 3.1, thallium flux FluxOr; hits give low values; activity change, % (tested at about 1.8 µM); 340,000 compounds, 0.95% hits;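 active = maximum activity change below -70%; inconclusive = maximum activity change from -70% to -50%; inactive = maximum activity change above -50%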;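 note: thallium influx rate constant from kinetic fluorescence after stimulation buffer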
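FluxOr-based Tl+ influx in U2OS cells transduced with KCNH2 3.1 virus; rate constants normalized to DMSO controls.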
* marks the source's active call; other numbers are inactive results; u = inconclusive; x = not tested or not shown. Most compounds without a hit are left out; they make up all but 2% or so of the library. Cut-off read from the data, not from the text of the source, unless noted: active = activity change below about -65%; inconclusive = mostly about -30% to -63%; inactive = weaker than that. Unless noted, % is set by controls: 0 for no effect and ±100 for the full control effect.

SMILES	Six1-Eya2 inh	CtBP-E1A inh	KCNH2 WT inh	KDM4E inh	KCNH2 3.1 inh
CCN(CC(=O)Nc1c(F)cccc1F)C(=O)c1cc(C)nc2ccccc12	-2	-2	-72*	x	5
CC(C)C[C@@H](CN(N=O)[C@@H](Cc1ccccc1)CN(C)N=O)N(CCc1ccccc1)N=O	0	8	x	-1%	x
CC(Nc1cccc2ccccc12)C(=O)N/N=C/c1ccc([N+](=O)[O-])cc1 (stereo unspecified)	-22	-18	2	8%	7
O=C(OCc1ccccc1)N1CCC2CC1c1c2cccc1N1CCOCC1 (stereo unspecified)	1	-2	x	x	x
O=C(N/N=C/c1ccccn1)c1ccncc1	-75*	x	5	x	-1
O=C(Nc1ccc(N2CCOCC2)cc1)c1ccccc1SCC(=O)N1CCCC1	4	2	-4	-5%	8
Cc1ccc(NC(=O)CN2CCN(Cc3ccccc3)CC2)cc1	3	x	6	x	7
CC(C)n1c(=S)[nH]c2c1c(=O)[nH]c(=O)n2C	0	1	-2	7.9µM*	-13
COc1ccc(C(NC(=O)c2cccnc2)c2cc(Cl)c3cccnc3c2O)cc1OC (stereo unspecified)	-91*	-92*	3	-20%	0
COc1cc(OC)c(NC(=O)c2sc3ncn(CC(=O)N4CCN(c5ccccn5)CC4)c(=O)c3c2C)cc1Cl	-2	x	-14	x	13
Cc1ccc(S(=O)(=O)N/N=C/c2ccc(OCC(=O)N3CCOCC3)cc2)cc1	0	x	0	u	-72*
CCOc1ccc(NC(=O)CC(NCc2ccccn2)C(=O)O)cc1 (stereo unspecified)	-90*	-92*	3	u	4
CC(C)CCn1cnc2c1c(=O)[nH]c(=O)n2Cc1ccccc1	9	x	7	x	-8
Cc1cc(C(=O)N/N=C/c2c(CO)cnc(C)c2O)c2ccccc2n1	-92*	-99*	-8	x	5
Cc1cc2n(n1)C(c1cn(-c3ccccc3)nc1C)Nc1ccccc1-2 (stereo unspecified)	-8	-10	-125*	u	-136*
C/C(=N\NC(=O)C1CC1)c1cccs1	5	0	-3	0%	3
CCN(CC)S(=O)(=O)c1cccc(C(=O)Nc2ccc(C#N)cc2)c1	1	-9	0	-4%	-76*
CC1CCC(C(C)C)C(OP(=O)(c2ccccc2)C(O)c2ccncc2)C1 (stereo unspecified)	6	-2	1	18µM*	-8
Cc1ccnc(NCc2cc(Cl)cc(Cl)c2O)c1	u	u	-3	x	-9
CCSc1nc2ccccc2c(=O)n1C1CCOC(C)(C)C1 (stereo unspecified)	11	8	-3	3%	-91*
O=C(CNC(=O)c1ccncc1)N/N=C/c1cc(Br)ccc1O	u	-66*	4	-2%	x
Clc1ccc(Cn2nnc(-c3ccc(N4CCOCC4)cc3)n2)cc1	0	2	-18	u	-73*
C=CCNC(=S)NNC(=O)C(CCCC)CC(O)COCC(C)C (stereo unspecified)	4	4	4	18%	6
O=C(CCN1CCN(c2ccccc2F)CC1)Nc1ccccc1F	11	-2	-3	-2%	14
CCCN(CCC)Cc1c(C(=O)N/N=C/c2ccco2)nnn1-c1nonc1N	-1	3	23	x	11
SMILES	Six1-Eya2 inh	CtBP-E1A inh	KCNH2 WT inh	KDM4E inh	KCNH2 3.1 inh
O=C(N/N=C/c1ccc(Cl)cc1Cl)c1ccncc1	5	x	-7	x	4
Nc1cccn2c(-c3ccc(Cl)cc3)cnc12	-15	x	4	u	-12
Oc1ccccc1N=Cc1c(O)ccc2ccccc12	-14	-13	-31	25µM*	5
CN1CCN(CC(O)COc2ccc(Cl)cc2)CC1 (stereo unspecified)	5	1	-10	7%	24
O=[N+]([O-])c1ccc(CSc2nnc3ccccn23)cc1	4	6	4	0%	-4
CCOC(=O)c1ccc(NC(=O)Nc2nc3ccccc3s2)cc1	21	0	-1	x	-4
OCCN1CCN(CCCN2c3ccccc3Sc3ccc(C(F)(F)F)cc32)CC1	1	-9	7	-12%	-6
Cc1ccc2c(c1)-c1c(ssc1=S)C(C)(C)N2C(=O)CSc1nncn1C	u	u	-1	0%	12
Cn1cccc1-c1cc(C(=O)N/N=C/c2cc(Br)ccc2O)[nH]n1	-83*	-87*	-16	x	5
COc1ccccc1C(=O)NCC(=O)N=Nc1c(O)n(C(C)C)c2ccccc12	-4	x	0	x	2
COc1cccc(CN2CCC(N(CCc3ccccc3)Cc3ccccc3)CC2)c1OC	-18	-16	20	u	-91*
O=C(C1=C[C@@H](c2ccccc2)C[C@@H](OCc2ccc(CO)cc2)O1)N1CCN(Cc2ccc3c(c2)OCO3)CC1	-22	-12	5	-6%	0
O=P1(O)C=C(c2ccccc2)OC(c2ccccc2)=C1	11	0	-14	5%	1
Cc1cc(NC(=O)CSc2nc3ccccc3c(=O)n2Cc2ccc(F)cc2)no1	1	-1	4	9%	-33
O=C1c2[nH]nc(-c3ccccc3O)c2C(c2cccc(Cl)c2)N1CC1CCCO1 (stereo unspecified)	-14	-28	-137*	1%	-191*
Cc1ccc(CN2CCC(c3cc(-c4cccs4)n[nH]3)CC2)cc1	-4	x	-71*	-4%	-113*
CC(=O)Nc1ccc(NC(=O)C(=O)N/N=C/c2cccnc2)cc1	5	x	11	0%	-17
Oc1ccc(/C=N/Nc2nc(-c3cccnc3)nc3ccccc23)c(O)c1	-67*	-79*	-35	22µM*	1
O=C1CC(c2ccccc2)n2nc(NC(=O)c3ccccn3)nc2N1 (stereo unspecified)	-75*	u	6	-1%	-1
O=C(O)CC/C(=N\Nc1ccc(S(=O)(=O)N2CCOCC2)cc1[N+](=O)[O-])c1cccs1	-21	-26	-3	u	2
Cc1ccc(-c2[nH]ncc2/C=N/n2c(COc3ccccc3)nc3ccccc3c2=O)cc1	-1	-1	-1	-2%	-15
